We go through 40 compounds from PubChem BioAssay AID2113 (National Center for Advancing Translational Sciences (NCATS), 2009).

SMILES strings stand for the structures. Records with an inconclusive call do not appear. Unmarked numbers belong to inactive results. Calls of active or inactive are those of the source. Calls follow the shape of the dose curve; as a rule, active = well fitted curve in either direction with a large enough effect; inconclusive = small, poorly fitted or top-dose-only effect; inactive = no such curve, though single readings can be large or run the other way.
Potency is read from the fitted curve at half-maximal effect.

The target of this assay is Lysosomal alpha-glucosidase (Homo sapiens) (UniProt P10253). Briefly: Confirmation of Inhibitors and Activators of Human alpha-Glucosidase From Spleen Homogenate. As to activity change, both directions: 0% is about no effect. To be noted: alpha-glucosidase enzyme activity; series mostly up to 60.5 µM; activity change, both directions: at the top concentration. An excerpt:
NIH Chemical Genomics Center [NCGC]
NIH Molecular Libraries Probe Production centers Network [MLPCN]
Assay Submitter (PI): Wei Zheng
Alpha-glucosidase is responsible for hydrolysis of terminal, non-reducing 1,4-linked alpha-D-glucose residues with release of alpha-D-glucose. It is a lysosomal hydrolase that is required for the degradation of a small percentage (1-3%) of cellular glycogen in human. Deficiency of this enzyme results in glycogen-storage disease type II (GSDII), also referred to as Pompe disease, an autosomal recessive disorder. Structurally normal glycogen is accumulated in lysosomes and cytoplasm in affected patients, primarily in muscle tissues. Excessive glycogen storage within lysosomes may interrupt normal functioning of other organelles and leads to cellular injury. In turn, this leads to enlargement and dysfunction of the entire organ involved (eg, cardiomyopathy and muscle weakness).
It has reported that the improper folding and trafficking of alpha-glucosidase resultinged from the genetic mutations may account for a significant number of Pomrope patients. […] We optimized this alpha-glucosidase assay in 1536-well plate format for identifying the novel small molecule inhibitors with the structures other than the sugar analogs in order to develop the new pharmacological chaperones. In particular, this assay is directed towards discovering compounds active in a more natural setting, tissue homogenate, that may have been missed by screens of the purified enzyme under more stringent conditions. This assay attempted to confirm hits from the primary screening.
NCGC Assay Protocol Summary:
This is a fluorogenic enzyme assay with 4-methylumbelliferyl-alpha-D-glucopyranoside as the substrate and human spleen homogenate containing alpha-glucosidase as the enzyme preparation. Upon hydrolysis of this fluorogenic substrate, the resulting product, 4-methylumbelliferone (which excites at 365 nm and emits at 440 nm) can be detected by a fluorescence plate reader. Data were normalized to the controls for basal activity (without enzyme) and 100% activity (with enzyme). The AC50 values were determined from concentration-response data modeled with the standard Hill equation.
Assay buffer: 50 mM citric acid (titrated with potassium phosphate to pH 5.0), 0.01% Tween-20 (pH 5.0 is an optimal condition for this enzyme assay)
1536-well assay protocol for the alpha-glucosidase from human spleen homogenate:
(1) Add 2 ul/well spleen homogenate (1 ug)
(2) Add 23 nL compounds in DMSO solution. The final titration was 0.5 nM to 58 uM.
(3) Add 2 ul of substrate (1 mM final)
(4) Incubate at 37 C for 40 min
(5) Add 2 ul stop solution (1M NaOH and 1M Glycine mixture, pH 10)
(6) Detect the assay plate in a ViewLux plate reader (PerkinElmer) with Ex=365 nm and Em=440nm.
Keywords: Alpha-glucosidase, Pompe Disease, pharmacological chaperone, chaperone therapy, high throughput screening, alpha-glucosidase inhibitor, MLSMR, MLSCN, NIH Roadmap, qHTS and NCGC
On to `CCOC(=O)C1CCCN(C(=O)CCC(=O)Nc2ccc3nc(N4CCOCC4)cc(C)c3c2)C1` (stereo not given), for which the “activity change, both directions” value was 25.1% [at 31.5 µM].

For `CC/C(=C(\c1ccccc1)c1ccc(OCCN(C)C)cc1)c1ccccc1`, the “activity change, both directions” value is -10% [at 286 µM].

On to `CC1(CCc2ccc3c(c2)OCO3)NC(=O)c2ccccc2N1` (stereo not given), for which the “activity change, both directions” value is 4.52% [at 31.5 µM].

With `Cc1cnc(C(=O)Nc2cc(S(=O)(=O)N3CCOCC3)ccc2N2CCN(C)CC2)cn1`, the “activity change, both directions” value is -28%.

With `O=c1oc2ccc(Cl)cc2cc1-c1nc2c(s1)CCc1ccccc1-2`, the “activity change, both directions” value is -1.76%.

Take `N#Cc1ccc(N2CCN(S(=O)(=O)c3ccc4c(c3)CC(=O)N4)CC2)cc1`: the Potency was 1.16 µM [inhibitor] (active).

`CC(C)Cn1c(SCC(=O)N2CCCCC2)nc2ccccc2c1=O`: the “activity change, both directions” value was -2.36% [at 31.5 µM].

Consider `C/C=C1\COC(C(=O)NCCN2CCOCC2)(C(F)(F)F)C=C1C=C1CCCCC1` (stereo not given), for which the “activity change, both directions” value was -1.87%.

For `O=c1oc2ccc(Cl)cc2cc1-c1nc2c(s1)CCCC2`, the “activity change, both directions” value is 15.9%.

Regarding `c1ccc(-c2nc3nc4ccccc4nc3n2CC2CCCO2)cc1` (stereo not given), the “activity change, both directions” value is 7.03% [at 31.5 µM].

For the compound `C=CCCCCCCCCCCCc1ccco1`, the “activity change, both directions” value was -13.3% [at 286 µM].

On to `Cc1ccc(-n2c3c(c(=O)[nH]c2=S)C(C(F)(F)F)(C(F)(F)F)NC(=O)N3)cc1`, for which the “activity change, both directions” value is 0.812% [at 31.5 µM].

As to `O=S(=O)(c1cccnc1)N1CCOCC1`, the “activity change, both directions” value is -4.01%.

On to `COc1ccc(Cc2nnc(NC(=O)CSc3ccc(Cl)cc3)s2)cc1`, for which the “activity change, both directions” value was -3.34%.

For `O=c1[nH]c2ccccc2nc1/C=C/c1ccc2c(c1)OCO2`, the “activity change, both directions” value is 3.87%.

For the compound `CCCN1CNc2c(c(=O)[nH]c(=S)n2CCc2ccc(Cl)cc2Cl)C1`, the Potency is 22.4 µM (active).

As to `CCCN1CNc2c(c(=O)[nH]c(=S)n2CCc2ccc3c(c2)OCCO3)C1`, the Potency is 15.8 µM (active).

Take `CCc1sc(-c2cc3ccc(O)cc3oc2=O)nc1-c1cc(C)ccc1C`: the “activity change, both directions” value was 8.32%.

On to `OCC(CO)NC1C[C@](O)(CO)[C@@H](O)[C@H](O)[C@H]1O` (stereo not given in full), for which the “activity change, both directions” value is -99.6% [at 286 µM].

With `COc1ccc(/C=C/c2nnc(NC(C)=O)s2)cc1`, the “activity change, both directions” value was 1.39%.

Take `CCCN1CNc2c(c(=O)[nH]c(=S)n2CCc2ccc(OC)cc2)C1`: the Potency is 14.1 µM (active).

With `O=S(=O)(c1ccccc1)N1CCN(S(=O)(=O)c2ccccc2)CC1`, the “activity change, both directions” value is 4.23%.

Consider `Cc1cccc(S(=O)(=O)c2c(N)n(-c3ccccc3)c3nc4ccccc4nc23)c1`, for which the “activity change, both directions” value was 12.7% [at 31.5 µM].

As for `O=C(c1ccccc1)N1CCN(C(=O)c2ccccc2)CC1`, the “activity change, both directions” value was 0.493%.

For the compound `COc1ccc(N2CCN(S(=O)(=O)c3ccc4c(c3)CC(=O)N4)CC2)cc1`, the Potency is 18.8 µM [inhibitor] (active).

As for `CC1S/C(=N\N=C\c2cccc([N+](=O)[O-])c2)N(C(C)(C)C)C1=O` (stereo not given), the “activity change, both directions” value was -1.21% [at 31.5 µM].

For `NC(=NCc1ccccc1)NC(=O)c1nc(Cl)c(N)nc1N`, the “activity change, both directions” value is -54%.

With `COc1cc(C2c3cc4c(cc3C(OC3OC5COC(C)O[C@@H]5C(O)C3O)C3COC(=O)C23)OCO4)cc(OC)c1O` (stereo not given in full), the Potency is 25.1 µM (active).

As to `O=C1c2ccccc2NC(c2cccnc2)N1c1ccccc1F` (stereo not given), the “activity change, both directions” value is 8.66% [at 31.5 µM].

With `CC1(C)CC(=O)c2cc(C(=O)NCc3ccco3)c(=O)n(-c3ccc(Cl)cc3)c2C1`, the “activity change, both directions” value is -1.85% [at 31.5 µM].

Turning to `COc1ccc(NS(=O)(=O)c2ccc(O)c(NC(=O)c3cc4c(C)nn(-c5ccc(F)cc5)c4s3)c2)cc1`, the “activity change, both directions” value was -1.49%.

`COc1ccc2cc(C#N)c(=O)oc2c1`: the “activity change, both directions” value is 6.52%.

Turning to `COc1cc(=O)[nH]c(=O)n1C(=O)Cc1ccccc1`, the “activity change, both directions” value is 2.38% [at 31.5 µM].

For `CCCN1CNc2c(c(=O)[nH]c(=S)n2CCc2cccc(C)c2C)C1`, the Potency is 12.6 µM (active).

Regarding `O=C(c1ccccc1)N1CCN(S(=O)(=O)c2ccccc2)CC1`, the “activity change, both directions” value was 1.54%.

`COc1ccc(OC)c(/C=C/C(=O)N(C)CC(=O)Nc2ccc(C)cc2)c1`: the “activity change, both directions” value was 6.32% [at 31.5 µM].

For the compound `CCCc1cc(-c2nc(N)ncc2-c2ccc3c(c2)OCCCO3)c(O)cc1OC`, the “activity change, both directions” value was -7.94%.

`CCc1sc(-c2cc3ccccc3oc2=O)nc1-c1cc(C)ccc1C`: the Potency is 31.6 µM (active).

As for `CCOC(=O)c1ccc(NC(=O)c2ccccc2)cc1`, the “activity change, both directions” value was 1.14% [at 31.5 µM].

For the compound `CCCN1CNc2c(c(=O)[nH]c(=S)n2-c2ccc(Cl)cc2)C1`, the “activity change, both directions” value was -3.54% [at 31.5 µM].
